Experiment [1] addresses Nuclear receptor coactivator 1 (Homo sapiens) (UniProt Q15788). Put plainly: NCOA1 GAL4-fusion reporter inhibition – cell-based, luminescence, quadruplicate, confirmation (AID 588820).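 Also: 0% = DMSO wells and 100% = gossypol 36 µM treated wells.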 Particulars: HEK293 GAL4-SRC1 luciferase reporter, at 3.6 µM, hits give high values.
Experiment [2] is described as follows: repression of VP16-driven luciferase reporter – cell-based, luminescence, high throughput, counter-screen for SRC1 inhibitor project (AID 588824; in the data active = inhibition above about 25%). Particulars: cell-based VP16 transactivation luciferase luminescence; at 3.6 µM; hits give high values. On the technique in general: In a reporter assay the amount or activity of a reporter protein is the signal.

A number with no mark means an inactive call. Calls of active or inactive are those of the source.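 The calls were made as follows, unless noted: active = mean inhibition above 46.68%, the untreated control wells mean plus 3 SD; inactive = the rest.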

Nuclear receptor coactivator 1 (Homo sapiens), sequence (Q15788 whole entry, looked up, the tested form may be a part): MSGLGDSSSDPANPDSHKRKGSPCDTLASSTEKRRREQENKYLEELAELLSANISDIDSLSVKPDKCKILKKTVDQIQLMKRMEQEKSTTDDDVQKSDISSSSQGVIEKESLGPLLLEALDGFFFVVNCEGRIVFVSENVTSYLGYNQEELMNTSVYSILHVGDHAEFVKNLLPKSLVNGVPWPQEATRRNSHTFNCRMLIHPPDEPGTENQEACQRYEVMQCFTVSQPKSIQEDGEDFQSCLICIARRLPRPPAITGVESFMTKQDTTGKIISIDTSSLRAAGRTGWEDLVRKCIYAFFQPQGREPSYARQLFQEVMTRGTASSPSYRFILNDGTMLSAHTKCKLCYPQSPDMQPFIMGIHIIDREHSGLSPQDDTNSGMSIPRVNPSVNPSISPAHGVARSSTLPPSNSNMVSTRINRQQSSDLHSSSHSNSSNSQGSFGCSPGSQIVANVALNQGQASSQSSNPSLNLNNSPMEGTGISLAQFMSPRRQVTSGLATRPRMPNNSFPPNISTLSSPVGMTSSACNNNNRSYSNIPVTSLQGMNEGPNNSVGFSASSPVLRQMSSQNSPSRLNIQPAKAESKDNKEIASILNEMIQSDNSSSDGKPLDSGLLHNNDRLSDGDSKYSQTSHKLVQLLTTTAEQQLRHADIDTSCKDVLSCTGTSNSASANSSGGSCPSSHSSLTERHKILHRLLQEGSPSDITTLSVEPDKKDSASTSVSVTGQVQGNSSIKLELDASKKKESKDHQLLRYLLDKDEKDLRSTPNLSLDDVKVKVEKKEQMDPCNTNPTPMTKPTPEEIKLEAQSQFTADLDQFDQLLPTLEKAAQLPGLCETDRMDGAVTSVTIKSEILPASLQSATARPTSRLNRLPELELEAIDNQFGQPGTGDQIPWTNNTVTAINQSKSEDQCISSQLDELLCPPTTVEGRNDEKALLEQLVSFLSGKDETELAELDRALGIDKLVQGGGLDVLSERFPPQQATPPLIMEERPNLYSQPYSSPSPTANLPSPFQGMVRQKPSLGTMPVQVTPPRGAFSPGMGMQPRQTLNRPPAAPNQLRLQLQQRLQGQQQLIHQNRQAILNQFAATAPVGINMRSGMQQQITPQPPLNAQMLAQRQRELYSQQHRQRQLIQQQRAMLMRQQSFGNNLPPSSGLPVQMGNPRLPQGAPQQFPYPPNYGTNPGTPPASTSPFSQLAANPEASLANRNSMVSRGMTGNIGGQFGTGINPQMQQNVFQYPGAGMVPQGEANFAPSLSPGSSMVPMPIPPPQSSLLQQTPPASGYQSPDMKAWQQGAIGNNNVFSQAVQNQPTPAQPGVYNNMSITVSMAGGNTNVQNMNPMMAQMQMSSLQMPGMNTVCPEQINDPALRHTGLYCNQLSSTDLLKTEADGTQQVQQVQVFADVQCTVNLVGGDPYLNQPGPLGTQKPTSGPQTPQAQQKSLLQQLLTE

On to `CCC(C)c1ccc(S(=O)(=O)Nc2cccnc2)cc1` (configuration not stated), for which the values for the inhibition in experiment [1] and in experiment [2] were -9.79% and -4.32%, respectively.
For `CCCNC(=O)C1(C)CCCN(Cc2cccc(C#N)c2)C1` (configuration not stated) the same measures were 36.4% and 26% (active).
As to `Cc1cc(C)c2nc(NNC(=O)c3ccc(S(=O)(=O)N4CC(C)CC(C)C4)cc3)sc2c1` (configuration not stated), the inhibition (as a rule, the drop in the measured response relative to a control, in per cent) in experiment [1] is 32.4%; in experiment [2], 30.2% (active).
For `COc1ccc(/C=N/Nc2nc3ccccc3[nH]2)c(OC)c1OC` the same measures were -27.8% and -23%.
The matching figures for `Cc1cc(-c2ccc(F)cc2)n2ncc(-c3ccccc3)c2n1`: -87.3% and -34.6%.
For `CCOc1ccc(OCCC(=O)OCC(=O)NNC(=O)c2ccccc2)cc1` the same measures were -5.67% and -3.09%.
`CCOCCOC(=O)c1[nH]c2c(c1C)C(=O)CC(c1cc(OC)c(OC)c(OC)c1)C2` (configuration not stated): the inhibition in experiment [1] was -15.9%; in experiment [2], 13.5%.
The matching figures for `CCNC(=O)C1(C)CCN(C(=O)c2ccc(F)cc2Cl)C1` (configuration not stated): 4.79% and 3.22%.
The matching figures for `O=C1c2cccc(OCc3ccc(F)cc3)c2CCN1Cc1ccc(F)cc1`: 21.3% and 33.4% (active).
The matching figures for `Cc1[nH]nc2ncc(C(=O)c3cc(F)ccc3O)cc12`: 18.4% and 16.1%.
Regarding `COc1cc(C(=O)NCCOc2cc(C)ccc2C(C)C)cc(OC)c1OC`, the inhibition in experiment [1] was -14.4%; in experiment [2], 23.8%.
The matching figures for `c1ccc(-n2cnc3cc(NCc4cccs4)ccc32)cc1`: -69.4% and -44.1%.
As for `NS(=O)(=O)c1ccc(CNC(=O)c2cnccn2)cc1`, the results for the inhibition in experiment [1] and in experiment [2] were -22.2% and -8.37%, respectively.
The matching figures for `O=C1CSc2ccc(S(=O)(=O)NCc3ccccc3)cc2N1`: -4.74% and -9.61%.
For `c1cncc(CNC2CCCc3ccccc32)c1` (configuration not stated) the same measures were 0.67% and -8.78%.
For `O=C(Nc1ccc(S(=O)(=O)N2CCCCC2)cc1)C1CCN(C(=O)c2ccc(F)cc2)CC1` the same measures were 7.57% and -1.11%.
Take `CC(C)N(C)c1ncnc2c1ncn2[C@H]1CN(Cc2ccncc2)C[C@@H](CO)O1`: the inhibition in experiment [1] is -19.9%; in experiment [2] it was -7.41%.
For `Cc1ccc(N2C(N)=C(C#N)C3(C(=O)N(C)c4ccccc43)C3=C2CC(C)(C)CC3=O)cc1Cl` (configuration not stated) the same measures were 3.57% and 14.7%.
For the compound `CC(O)c1nc2cc([N+](=O)[O-])ccc2n1Cc1ccccc1` (configuration not stated), the inhibition in experiment [1] is -1.46%; in experiment [2], -6.35%.
Regarding `O=C1CC2(CCCC2)CC(=O)N1CCCCN1CCN(c2ncccn2)CC1`, the inhibition in experiment [1] is 0.34%; in experiment [2] it was 2.87%.
The matching figures for `CCOC(=O)CSc1cc(-c2ccccc2)nc2ncnn12`: 17.9% and 4.7%.
With `COc1ccc(OC)c(/C=C2\NC(=O)NC2=O)c1`, the inhibition in experiment [1] is 29.5%; in experiment [2], 15.5%.
The matching figures for `COC(=O)c1cc2ccccn2c2c(C(=O)OC)c(C(=O)OC)cc1-2`: -58.3% and -27.2%.
For `COc1ccccc1NC(=O)Cn1c(C)cc(=O)c2cccc(OC)c21` the same measures were -24.2% and 4.63%.
For `CCN(CC)c1ccc(/C=N/Nc2nc3ccccc3[nH]2)c(O)c1` the same measures were -7.34% and 3.82%.
Turning to `COc1ccc(C(=O)Nc2ccc(N3CCCCCC3)cc2)cc1S(=O)(=O)N1CCOCC1`, the inhibition is -2.46% in experiment [1] and 18.2% in experiment [2].

For the origin of these results see PubChem BioAssay.
